How the values were obtained:
Assay in all cases: DAPPL (digital affinity profiling via proximity ligation, sequencing); 10 mM Tris-HCl pH 7.5, 50 mM NaCl, 1 mM DTT, 4% glycerol, room temperature, 30 min; GST-TFs on glutathione beads, 16-mer random dsDNA library, 0.1% formaldehyde crosslink after washing; high values mean tight binding
FEV = biological target: T1, FEV (Homo sapiens, UniProt Q99581 1-238); conditions: protein: recombinant; tags: N-terminal GST; dsDNA, one strand shown
T1 sequence: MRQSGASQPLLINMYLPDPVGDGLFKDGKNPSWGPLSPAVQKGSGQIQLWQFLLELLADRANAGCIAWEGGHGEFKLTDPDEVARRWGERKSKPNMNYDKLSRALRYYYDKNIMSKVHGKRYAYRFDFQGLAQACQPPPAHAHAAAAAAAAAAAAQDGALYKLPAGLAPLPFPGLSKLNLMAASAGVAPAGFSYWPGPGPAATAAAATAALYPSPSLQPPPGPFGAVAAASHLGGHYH
Summary of the method: (§1)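 GST fusions of human transcription factors were expressed in yeast and captured with glutathione beads. Once given DNA barcodes and pooled alongside a tag-only sample, they were incubated for 30 min at room temperature with 200 nmole of a random double-stranded 16-mer DNA library in Tris/NaCl/DTT/glycerol buffer, then washed, crosslinked (0.1% formaldehyde), proximity-ligated, PCR-amplified and sequenced on an Illumina NextSeq500. The binding signal of each hexamer is its read frequency for a factor divided by its frequency for the tag-only sample.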

ETV5 = ETV5 (Homo sapiens, UniProt P41161 1-510); conditions: protein: recombinant; tags: N-terminal GST; dsDNA, one strand shown
ETV5, sequence (P41161 whole entry): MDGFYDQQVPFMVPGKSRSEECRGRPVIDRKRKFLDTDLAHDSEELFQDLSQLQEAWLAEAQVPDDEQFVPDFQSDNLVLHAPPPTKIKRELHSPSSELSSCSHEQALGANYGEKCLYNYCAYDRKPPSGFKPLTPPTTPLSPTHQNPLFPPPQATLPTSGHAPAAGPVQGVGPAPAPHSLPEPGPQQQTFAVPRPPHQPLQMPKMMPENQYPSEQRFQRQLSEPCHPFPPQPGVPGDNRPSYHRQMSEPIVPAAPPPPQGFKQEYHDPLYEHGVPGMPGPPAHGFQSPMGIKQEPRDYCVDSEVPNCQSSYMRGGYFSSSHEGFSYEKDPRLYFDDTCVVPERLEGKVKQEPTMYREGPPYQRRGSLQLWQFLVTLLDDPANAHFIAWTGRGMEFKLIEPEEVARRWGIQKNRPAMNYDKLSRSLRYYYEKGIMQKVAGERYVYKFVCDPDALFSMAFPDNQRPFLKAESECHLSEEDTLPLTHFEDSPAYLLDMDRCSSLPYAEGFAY
Summary of the method: as §1

HSF1 = HSF1 (Homo sapiens, UniProt Q00613 1-529); conditions: protein: recombinant; tags: N-terminal GST; chain copies: 3; dsDNA, one strand shown
HSF1, sequence (Q00613 whole entry): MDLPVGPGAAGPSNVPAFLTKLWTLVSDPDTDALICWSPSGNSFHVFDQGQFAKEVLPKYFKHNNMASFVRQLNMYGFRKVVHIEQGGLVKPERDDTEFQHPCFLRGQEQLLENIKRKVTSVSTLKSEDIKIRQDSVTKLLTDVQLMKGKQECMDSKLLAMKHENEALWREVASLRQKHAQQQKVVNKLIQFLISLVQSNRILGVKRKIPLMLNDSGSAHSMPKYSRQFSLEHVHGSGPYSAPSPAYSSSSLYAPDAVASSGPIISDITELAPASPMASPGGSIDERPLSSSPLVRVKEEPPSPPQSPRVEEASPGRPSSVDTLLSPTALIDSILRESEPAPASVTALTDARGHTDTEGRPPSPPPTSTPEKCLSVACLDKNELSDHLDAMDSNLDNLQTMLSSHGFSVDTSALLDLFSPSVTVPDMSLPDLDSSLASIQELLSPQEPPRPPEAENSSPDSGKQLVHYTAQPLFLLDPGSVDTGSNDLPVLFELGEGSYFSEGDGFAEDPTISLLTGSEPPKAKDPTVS
Summary of the method: as §1

SPIC = biological target: T2, SPIC (Homo sapiens, UniProt Q8N5J4 1-248); conditions: protein: recombinant; tags: N-terminal GST; dsDNA, one strand shown
T2 sequence: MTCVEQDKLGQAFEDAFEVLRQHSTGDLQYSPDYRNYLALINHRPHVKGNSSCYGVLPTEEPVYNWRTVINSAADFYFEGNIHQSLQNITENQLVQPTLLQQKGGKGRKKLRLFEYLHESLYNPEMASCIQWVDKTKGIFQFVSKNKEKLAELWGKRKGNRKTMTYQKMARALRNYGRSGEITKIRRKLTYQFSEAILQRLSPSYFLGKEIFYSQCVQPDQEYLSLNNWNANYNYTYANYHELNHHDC
Summary of the method: as §1

ELF4 = ELF4 (Homo sapiens, UniProt Q99607 1-663); conditions: protein: recombinant; tags: N-terminal GST; dsDNA, one strand shown
ELF4, sequence (Q99607 whole entry): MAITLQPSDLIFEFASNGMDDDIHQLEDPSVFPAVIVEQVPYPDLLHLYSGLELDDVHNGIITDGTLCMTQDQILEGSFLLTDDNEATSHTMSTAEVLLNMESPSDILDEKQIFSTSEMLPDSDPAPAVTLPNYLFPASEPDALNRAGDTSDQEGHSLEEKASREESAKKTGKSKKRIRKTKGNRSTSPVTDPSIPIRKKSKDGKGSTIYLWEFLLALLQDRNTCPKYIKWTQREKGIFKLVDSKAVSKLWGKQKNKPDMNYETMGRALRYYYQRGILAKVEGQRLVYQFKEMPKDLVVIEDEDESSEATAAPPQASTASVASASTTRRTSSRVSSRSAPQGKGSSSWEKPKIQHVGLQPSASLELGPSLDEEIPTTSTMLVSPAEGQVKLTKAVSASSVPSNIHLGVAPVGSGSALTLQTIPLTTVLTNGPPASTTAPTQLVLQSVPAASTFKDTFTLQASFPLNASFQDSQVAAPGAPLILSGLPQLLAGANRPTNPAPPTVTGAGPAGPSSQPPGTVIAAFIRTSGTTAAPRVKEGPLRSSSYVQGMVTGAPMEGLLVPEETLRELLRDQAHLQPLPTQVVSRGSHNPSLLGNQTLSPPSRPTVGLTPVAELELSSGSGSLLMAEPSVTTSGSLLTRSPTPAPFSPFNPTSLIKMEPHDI
Summary of the method: as §1

ELK4 = biological target: T3, ELK4 (Homo sapiens, UniProt P28324-2 1-405); conditions: protein: recombinant; tags: N-terminal GST; dsDNA, one strand shown
T3 sequence: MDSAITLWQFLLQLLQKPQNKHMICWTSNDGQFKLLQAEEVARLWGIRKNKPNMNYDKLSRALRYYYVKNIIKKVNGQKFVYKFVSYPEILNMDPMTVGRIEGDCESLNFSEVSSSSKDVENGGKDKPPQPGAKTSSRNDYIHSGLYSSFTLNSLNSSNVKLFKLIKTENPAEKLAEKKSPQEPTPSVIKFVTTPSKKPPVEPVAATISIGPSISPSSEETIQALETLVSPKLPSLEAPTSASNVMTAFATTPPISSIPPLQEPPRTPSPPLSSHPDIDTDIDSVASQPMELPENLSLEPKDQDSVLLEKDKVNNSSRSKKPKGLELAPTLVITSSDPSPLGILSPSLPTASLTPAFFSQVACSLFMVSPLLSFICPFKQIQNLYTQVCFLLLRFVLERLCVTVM
Summary of the method: as §1

ETV2 = biological target: T4, ETV2 (Homo sapiens, UniProt O00321 1-342); conditions: protein: recombinant; tags: N-terminal GST; dsDNA, one strand shown
T4 sequence: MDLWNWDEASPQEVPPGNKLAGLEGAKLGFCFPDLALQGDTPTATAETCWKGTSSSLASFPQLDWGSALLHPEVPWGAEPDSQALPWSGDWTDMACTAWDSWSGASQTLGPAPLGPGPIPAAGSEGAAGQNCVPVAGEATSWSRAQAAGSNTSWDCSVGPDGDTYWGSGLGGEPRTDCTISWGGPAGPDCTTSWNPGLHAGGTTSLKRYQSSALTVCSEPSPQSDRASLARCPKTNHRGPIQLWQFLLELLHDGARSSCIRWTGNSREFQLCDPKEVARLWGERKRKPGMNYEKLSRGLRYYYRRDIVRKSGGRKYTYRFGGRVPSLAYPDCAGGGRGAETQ
Summary of the method: as §1

ELF3 = biological target: T5, ELF3 (Homo sapiens, UniProt P78545 1-371); conditions: protein: recombinant; tags: N-terminal GST; dsDNA, one strand shown
T5 sequence: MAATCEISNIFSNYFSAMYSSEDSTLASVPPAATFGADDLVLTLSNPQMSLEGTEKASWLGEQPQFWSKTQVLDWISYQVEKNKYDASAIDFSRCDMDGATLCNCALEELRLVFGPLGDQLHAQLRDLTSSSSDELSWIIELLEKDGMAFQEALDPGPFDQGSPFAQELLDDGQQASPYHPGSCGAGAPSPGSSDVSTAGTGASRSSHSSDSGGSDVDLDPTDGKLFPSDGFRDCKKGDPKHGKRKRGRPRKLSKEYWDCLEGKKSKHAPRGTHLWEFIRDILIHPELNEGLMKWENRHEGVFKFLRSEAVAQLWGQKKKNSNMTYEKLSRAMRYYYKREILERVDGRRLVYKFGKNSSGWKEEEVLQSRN
Summary of the method: as §1

CRX = CRX (Homo sapiens, UniProt O43186 1-299); conditions: protein: recombinant; tags: N-terminal GST; dsDNA, one strand shown
CRX, sequence (O43186 whole entry): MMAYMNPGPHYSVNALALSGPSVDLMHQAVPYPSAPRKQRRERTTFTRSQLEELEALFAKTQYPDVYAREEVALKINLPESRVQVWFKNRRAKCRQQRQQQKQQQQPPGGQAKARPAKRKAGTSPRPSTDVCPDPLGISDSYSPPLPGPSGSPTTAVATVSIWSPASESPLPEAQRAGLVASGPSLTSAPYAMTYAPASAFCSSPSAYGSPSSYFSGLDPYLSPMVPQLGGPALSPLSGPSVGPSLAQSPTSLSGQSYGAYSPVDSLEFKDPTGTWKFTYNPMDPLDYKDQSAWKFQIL
Summary of the method: as §1

ETV1 = ETV1 (Homo sapiens, UniProt P50549 1-477); conditions: protein: recombinant; tags: N-terminal GST; dsDNA, one strand shown
ETV1, sequence (P50549 whole entry): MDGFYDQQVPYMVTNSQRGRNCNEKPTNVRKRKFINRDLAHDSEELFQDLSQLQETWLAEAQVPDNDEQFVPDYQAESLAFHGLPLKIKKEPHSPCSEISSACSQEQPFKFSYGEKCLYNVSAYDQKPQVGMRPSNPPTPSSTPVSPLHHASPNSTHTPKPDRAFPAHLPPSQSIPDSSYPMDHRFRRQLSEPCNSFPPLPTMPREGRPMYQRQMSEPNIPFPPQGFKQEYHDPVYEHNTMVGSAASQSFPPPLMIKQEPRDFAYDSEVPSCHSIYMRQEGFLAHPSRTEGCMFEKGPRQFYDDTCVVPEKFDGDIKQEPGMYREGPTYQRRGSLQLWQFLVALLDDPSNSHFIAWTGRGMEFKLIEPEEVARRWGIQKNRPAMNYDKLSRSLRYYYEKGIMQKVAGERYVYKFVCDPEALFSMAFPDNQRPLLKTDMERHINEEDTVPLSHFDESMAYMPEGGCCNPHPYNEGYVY
Summary of the method: as §1

TGTTGC
binding signal (FEV): 1.25 fold enrichment (6-mer frequency, TF over GST control)
binding signal (ETV5): 1.35 fold enrichment (6-mer frequency, TF over GST control)
binding signal (HSF1): 1.02 fold enrichment (6-mer frequency, TF over GST control)
binding signal (SPIC): 1.17 fold enrichment (6-mer frequency, TF over GST control)
binding signal (ELF4): 1.34 fold enrichment (6-mer frequency, TF over GST control)
binding signal (ELK4): 1.37 fold enrichment (6-mer frequency, TF over GST control)
binding signal (ETV2): 1.15 fold enrichment (6-mer frequency, TF over GST control)
binding signal (ELF3): 1.28 fold enrichment (6-mer frequency, TF over GST control)
binding signal (CRX): 1.08 fold enrichment (6-mer frequency, TF over GST control)
binding signal (ETV1): 1.4 fold enrichment (6-mer frequency, TF over GST control)
